# Results published in article PMC7862700, “An all-to-all approach to the identification of sequence-specific readers for epigenetic DNA modifications on cytosine”.
# Key:
# Assay in all cases: DAPPL (digital affinity profiling via proximity ligation, sequencing); 10 mM Tris-HCl pH 7.5, 50 mM NaCl, 1 mM DTT, 4% glycerol, room temperature, 30 min; GST-TFs on glutathione beads, 16-mer random dsDNA library, 0.1% formaldehyde crosslink after washing; high values mean tight binding
# Conditions in all cases: protein: recombinant; tags: N-terminal GST; dsDNA, one strand shown
# ETV1 = ETV1 (Homo sapiens, UniProt P50549 1-477)
# Method in brief: (§1)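 After expression in yeast as GST fusions, human transcription factors were bound to glutathione beads, DNA-barcoded and mixed with a tag-only sample. The pools were incubated with 200 nmole of a 16-mer random double-stranded DNA library in Tris/NaCl/DTT/glycerol buffer (30 min, room temperature), washed and crosslinked with 0.1% formaldehyde. Proximity ligation with BsaI/T4 ligase ran for 1 h at 37 °C, before PCR amplification and sequencing on an Illumina NextSeq500. Binding signal is a hexamer's read frequency for a factor divided by its frequency for the tag-only sample.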
# ERF = target: T1, ERF (Homo sapiens, UniProt P50548 1-548)
# T1 sequence: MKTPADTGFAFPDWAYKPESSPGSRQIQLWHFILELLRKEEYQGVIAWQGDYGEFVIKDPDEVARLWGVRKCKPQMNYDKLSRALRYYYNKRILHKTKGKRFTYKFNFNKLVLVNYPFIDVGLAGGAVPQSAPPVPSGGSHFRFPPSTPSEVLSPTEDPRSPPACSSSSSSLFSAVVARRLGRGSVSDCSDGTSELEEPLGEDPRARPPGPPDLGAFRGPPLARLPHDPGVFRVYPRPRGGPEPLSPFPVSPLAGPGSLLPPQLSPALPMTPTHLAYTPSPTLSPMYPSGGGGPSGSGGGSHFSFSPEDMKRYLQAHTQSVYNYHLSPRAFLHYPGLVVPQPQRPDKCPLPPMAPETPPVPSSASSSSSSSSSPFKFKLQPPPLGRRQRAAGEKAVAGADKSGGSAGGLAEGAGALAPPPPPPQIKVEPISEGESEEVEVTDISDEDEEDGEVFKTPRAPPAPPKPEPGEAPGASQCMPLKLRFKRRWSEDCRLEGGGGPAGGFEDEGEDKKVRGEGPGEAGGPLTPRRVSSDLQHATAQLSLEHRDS
# Method in brief: as §1
# ETV3L = target: T2, ETV3L (Homo sapiens, UniProt Q6ZN32 1-361)
# T2 sequence: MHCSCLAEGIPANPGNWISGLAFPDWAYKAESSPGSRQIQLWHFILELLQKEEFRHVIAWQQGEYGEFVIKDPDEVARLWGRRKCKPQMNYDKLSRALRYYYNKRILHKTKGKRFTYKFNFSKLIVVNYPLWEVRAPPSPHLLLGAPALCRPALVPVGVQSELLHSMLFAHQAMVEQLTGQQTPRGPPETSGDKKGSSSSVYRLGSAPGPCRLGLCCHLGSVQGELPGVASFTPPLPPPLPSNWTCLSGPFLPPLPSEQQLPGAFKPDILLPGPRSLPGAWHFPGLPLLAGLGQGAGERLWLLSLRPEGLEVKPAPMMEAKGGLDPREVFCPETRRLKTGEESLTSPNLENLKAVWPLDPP
# Method in brief: as §1
# ETS2 = target: T3, ETS2 (Homo sapiens, UniProt P15036 1-469)
# T3 sequence: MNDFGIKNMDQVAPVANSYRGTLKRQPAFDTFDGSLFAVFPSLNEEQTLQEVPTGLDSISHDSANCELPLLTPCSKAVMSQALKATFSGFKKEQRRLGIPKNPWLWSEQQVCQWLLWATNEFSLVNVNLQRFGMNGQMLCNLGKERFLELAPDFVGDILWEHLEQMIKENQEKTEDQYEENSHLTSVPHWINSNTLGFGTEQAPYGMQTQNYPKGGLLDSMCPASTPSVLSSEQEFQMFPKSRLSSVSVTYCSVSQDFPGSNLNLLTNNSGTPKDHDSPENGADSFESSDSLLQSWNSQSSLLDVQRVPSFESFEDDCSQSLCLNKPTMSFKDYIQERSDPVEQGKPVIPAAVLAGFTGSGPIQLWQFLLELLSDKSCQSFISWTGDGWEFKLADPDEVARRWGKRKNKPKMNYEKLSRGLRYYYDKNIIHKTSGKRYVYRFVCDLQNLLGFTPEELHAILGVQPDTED
# Method in brief: as §1
# SPDEF = target: T4, SPDEF (Homo sapiens, UniProt O95238 1-335)
# T4 sequence: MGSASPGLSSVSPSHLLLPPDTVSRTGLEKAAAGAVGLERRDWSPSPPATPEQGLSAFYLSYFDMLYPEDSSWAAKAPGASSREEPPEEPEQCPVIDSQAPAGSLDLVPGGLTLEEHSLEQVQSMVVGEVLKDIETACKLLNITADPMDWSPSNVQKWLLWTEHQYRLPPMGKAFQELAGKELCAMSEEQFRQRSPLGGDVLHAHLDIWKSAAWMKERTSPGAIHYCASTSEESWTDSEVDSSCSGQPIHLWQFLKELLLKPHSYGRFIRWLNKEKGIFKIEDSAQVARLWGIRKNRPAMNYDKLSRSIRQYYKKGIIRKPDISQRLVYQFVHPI
# Method in brief: as §1
# ETV7 = target: T5, ETV7 (Homo sapiens, UniProt Q9Y603 1-341)
# T5 sequence: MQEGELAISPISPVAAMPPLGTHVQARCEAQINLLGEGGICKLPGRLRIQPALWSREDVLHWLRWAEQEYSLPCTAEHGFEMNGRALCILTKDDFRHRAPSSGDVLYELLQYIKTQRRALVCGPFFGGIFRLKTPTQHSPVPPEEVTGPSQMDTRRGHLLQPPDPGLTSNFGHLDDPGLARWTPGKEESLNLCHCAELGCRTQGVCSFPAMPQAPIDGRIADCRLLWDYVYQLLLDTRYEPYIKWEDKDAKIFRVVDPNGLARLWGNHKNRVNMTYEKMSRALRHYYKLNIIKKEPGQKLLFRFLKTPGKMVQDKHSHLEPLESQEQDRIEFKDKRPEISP
# Method in brief: as §1
# ELF5 = target: T6, ELF5 (Homo sapiens, UniProt Q9UKW6-2 1-255)
# T6 sequence: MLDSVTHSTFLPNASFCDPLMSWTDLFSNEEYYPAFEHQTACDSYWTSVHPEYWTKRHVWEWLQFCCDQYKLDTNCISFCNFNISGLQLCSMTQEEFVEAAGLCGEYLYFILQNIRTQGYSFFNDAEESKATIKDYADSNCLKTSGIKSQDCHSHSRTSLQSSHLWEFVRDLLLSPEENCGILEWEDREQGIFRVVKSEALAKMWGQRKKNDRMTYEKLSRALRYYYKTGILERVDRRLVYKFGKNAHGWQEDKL
# Method in brief: as §1
# ETV3 = target: T7, ETV3 (Homo sapiens, UniProt P41162-2 1-143)
# T7 sequence: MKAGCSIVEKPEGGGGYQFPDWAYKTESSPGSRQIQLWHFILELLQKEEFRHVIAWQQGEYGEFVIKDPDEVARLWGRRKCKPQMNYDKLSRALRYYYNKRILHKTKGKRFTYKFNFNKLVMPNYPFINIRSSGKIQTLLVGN
# Method in brief: as §1
# ETV6 = ETV6 (Homo sapiens, UniProt P41212 1-452)
# Method in brief: as §1
# ETV6, sequence (P41212 whole entry): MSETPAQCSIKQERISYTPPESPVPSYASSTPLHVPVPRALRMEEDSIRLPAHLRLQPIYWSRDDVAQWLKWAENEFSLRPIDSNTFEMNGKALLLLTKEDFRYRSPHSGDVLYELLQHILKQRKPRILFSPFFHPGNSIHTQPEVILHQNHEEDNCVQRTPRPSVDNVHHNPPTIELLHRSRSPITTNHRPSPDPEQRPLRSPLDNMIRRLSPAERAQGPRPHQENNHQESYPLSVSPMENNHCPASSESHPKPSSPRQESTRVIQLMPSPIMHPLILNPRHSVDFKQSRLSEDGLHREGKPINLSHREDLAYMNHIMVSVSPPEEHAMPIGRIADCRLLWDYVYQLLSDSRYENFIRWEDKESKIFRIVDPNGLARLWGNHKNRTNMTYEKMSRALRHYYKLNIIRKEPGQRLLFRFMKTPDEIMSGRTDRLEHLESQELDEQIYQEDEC
# ETV1, sequence (P50549 whole entry, the tested form may be a part): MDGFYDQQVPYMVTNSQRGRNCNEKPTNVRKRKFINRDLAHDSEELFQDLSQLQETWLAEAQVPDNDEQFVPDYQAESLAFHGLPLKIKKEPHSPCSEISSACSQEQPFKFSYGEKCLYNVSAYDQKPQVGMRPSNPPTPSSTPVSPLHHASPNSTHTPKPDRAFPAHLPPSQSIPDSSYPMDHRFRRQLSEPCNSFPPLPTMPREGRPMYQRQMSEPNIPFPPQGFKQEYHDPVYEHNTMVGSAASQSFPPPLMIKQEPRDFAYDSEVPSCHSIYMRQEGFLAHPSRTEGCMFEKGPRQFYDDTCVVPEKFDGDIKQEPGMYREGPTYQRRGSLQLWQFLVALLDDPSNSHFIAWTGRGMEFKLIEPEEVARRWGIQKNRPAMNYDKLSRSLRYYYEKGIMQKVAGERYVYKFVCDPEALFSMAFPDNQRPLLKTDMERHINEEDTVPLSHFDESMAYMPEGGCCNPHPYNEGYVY
sequence,measurement,setting,value
TCGACC,binding signal,ETV1,"1.25 fold enrichment (6-mer frequency, TF over GST control)"
same,binding signal,ERF,"1.31 fold enrichment (6-mer frequency, TF over GST control)"
same,binding signal,ETV3L,"1.33 fold enrichment (6-mer frequency, TF over GST control)"
same,binding signal,ETS2,"1.24 fold enrichment (6-mer frequency, TF over GST control)"
same,binding signal,SPDEF,"1.37 fold enrichment (6-mer frequency, TF over GST control)"
same,binding signal,ETV7,"1.21 fold enrichment (6-mer frequency, TF over GST control)"
same,binding signal,ELF5,"1.28 fold enrichment (6-mer frequency, TF over GST control)"
same,binding signal,ETV3,"1.27 fold enrichment (6-mer frequency, TF over GST control)"
same,binding signal,ETV6,"1.3 fold enrichment (6-mer frequency, TF over GST control)"
